Data published in article PMC8384837, “Expanding the binding specificity for RNA recognition by a PUF domain”.

Experiments:
Test in all cases: yeast three-hybrid, YBZ-1, SC-Leu-His + 0.5 mM 3-AT, 4 days
Details in all cases: tags: N-Gal4 AD-HA kept; label: inside an RPR1-promoter hybrid RNA with tandem MS2 sites; ssRNA
PUM1 PUF domain R5-RAQ = PUM1 PUF domain R5-RAQ (Homo sapiens, UniProt Q14671 828-1176, C1007R;R1008A)
In short: (§1)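 The interaction score is the log change in variant frequency from input to selection. Scores were computed in log2 with a pseudocount of 1 for absent variants, using Illumina sequencing of PCR-amplified repeat regions. The input came from four days on SC-Leu and the selection from four days on SC-Leu-His + 0.5 mM 3-AT. The cells were strain YBZ-1 (LexA–MS2 coat fusion, HIS3 reporter) co-expressing Pumilio-1 PUF domain libraries and matching RNA elements from a centromeric plasmid.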

PUM1 PUF domain R5-KCL = PUM1 PUF domain R5-KCL (Homo sapiens, UniProt Q14671 828-1176, C1007K;R1008C;Q1011L)
In short: as §1

PUM1 PUF domain R5-SPR = PUM1 PUF domain R5-SPR (Homo sapiens, UniProt Q14671 828-1176, C1007S;R1008P;Q1011R)
In short: as §1

PUM1 PUF domain R5-KAM = PUM1 PUF domain R5-KAM (Homo sapiens, UniProt Q14671 828-1176, C1007K;R1008A;Q1011M)
In short: as §1

PUM1 PUF domain R3-FYG = PUM1 PUF domain R3-FYG (Homo sapiens, UniProt Q14671 828-1176, C935F;R936Y;Q939G)
Chain of PUM1 PUF domain R3-FYG (Q14671 828-1176 C935F/R936Y/Q939G): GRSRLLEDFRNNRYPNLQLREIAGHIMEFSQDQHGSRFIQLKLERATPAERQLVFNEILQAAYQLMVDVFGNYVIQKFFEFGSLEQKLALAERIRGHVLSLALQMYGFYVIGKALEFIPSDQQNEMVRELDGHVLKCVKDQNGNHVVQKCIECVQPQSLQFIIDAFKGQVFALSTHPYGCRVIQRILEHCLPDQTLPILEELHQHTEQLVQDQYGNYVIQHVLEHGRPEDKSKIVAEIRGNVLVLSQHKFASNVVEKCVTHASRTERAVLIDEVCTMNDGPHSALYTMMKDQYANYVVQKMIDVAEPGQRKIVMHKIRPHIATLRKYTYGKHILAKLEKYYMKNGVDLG
In short: as §1

PUM1 PUF domain R3-FCM = PUM1 PUF domain R3-FCM (Homo sapiens, UniProt Q14671 828-1176, C935F;R936C;Q939M)
In short: as §1

PUM1 PUF domain R3-MCV = PUM1 PUF domain R3-MCV (Homo sapiens, UniProt Q14671 828-1176, C935M;R936C;Q939V)
In short: as §1

PUM1 PUF domain R4-RFP = PUM1 PUF domain R4-RFP (Homo sapiens, UniProt Q14671 828-1176, N971R;H972F;Q975P)
In short: as §1

PUM1 PUF domain R6-FRS = molecular target: T1, PUM1 PUF domain R6-FRS (Homo sapiens, UniProt Q14671 828-1176, N1043F;Y1044R;Q1047S)
T1 sequence: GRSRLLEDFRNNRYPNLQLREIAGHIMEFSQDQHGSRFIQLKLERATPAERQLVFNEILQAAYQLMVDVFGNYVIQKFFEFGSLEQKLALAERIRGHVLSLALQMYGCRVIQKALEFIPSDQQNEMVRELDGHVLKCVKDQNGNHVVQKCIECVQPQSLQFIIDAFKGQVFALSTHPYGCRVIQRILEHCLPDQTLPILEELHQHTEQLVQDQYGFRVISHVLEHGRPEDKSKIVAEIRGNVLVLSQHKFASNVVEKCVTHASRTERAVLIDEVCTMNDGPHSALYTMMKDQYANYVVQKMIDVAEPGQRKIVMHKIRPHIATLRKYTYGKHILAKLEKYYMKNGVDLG
In short: as §1

PUM1 PUF domain R5-MYR = PUM1 PUF domain R5-MYR (Homo sapiens, UniProt Q14671 828-1176, C1007M;R1008Y;Q1011R)
In short: as §1

PUM1 PUF domain R8-PHR = PUM1 PUF domain R8-PHR (Homo sapiens, UniProt Q14671 828-1176, N1122P;Y1123H;Q1126R)
In short: as §1

PUM1 PUF domain R3-GPY = PUM1 PUF domain R3-GPY (Homo sapiens, UniProt Q14671 828-1176, C935G;R936P;Q939Y)
In short: as §1

PUM1 PUF domain R2-EWL = PUM1 PUF domain R2-EWL (Homo sapiens, UniProt Q14671 828-1176, N899E;Y900W;Q903L)
In short: as §1

PUM1 PUF domain R3-SKL = PUM1 PUF domain R3-SKL (Homo sapiens, UniProt Q14671 828-1176, C935S;R936K;Q939L)
In short: as §1

PUM1 PUF domain R3-VRK = PUM1 PUF domain R3-VRK (Homo sapiens, UniProt Q14671 828-1176, C935V;Q939K)
In short: as §1

PUM1 PUF domain R5-MKC = PUM1 PUF domain R5-MKC (Homo sapiens, UniProt Q14671 828-1176, C1007M;R1008K;Q1011C)
In short: as §1

PUM1 PUF domain R5-GNN = PUM1 PUF domain R5-GNN (Homo sapiens, UniProt Q14671 828-1176, C1007G;R1008N;Q1011N)
In short: as §1

PUM1 PUF domain R4-NPN = PUM1 PUF domain R4-NPN (Homo sapiens, UniProt Q14671 828-1176, H972P;Q975N)
In short: as §1

PUM1 PUF domain R7-MSR = PUM1 PUF domain R7-MSR (Homo sapiens, UniProt Q14671 828-1176, S1079M;N1080S;E1083R)
In short: as §1

PUM1 PUF domain R7-RIR = PUM1 PUF domain R7-RIR (Homo sapiens, UniProt Q14671 828-1176, S1079R;N1080I;E1083R)
In short: as §1

Chain of PUM1 PUF domain R5-RAQ (Q14671 828-1176 C1007R/R1008A): as the sequence (Q14671 828-1176 C935F/R936Y/Q939G) above, with F108C, Y109R, G112Q, C180R, R181A counted along it

Sequence: GGCUAGAACUAGUGGAUCCCCCGGCGCCCGGCGGCUCGAGCCCGGGUAAGUGUCAAUAGUCUGCAUGCCGCCGGGCGCCAUGCCUGCAGGUCGACUCUAGAAAACAUG
- binding signal (PUM1 PUF domain R5-RAQ): 4.49 log2 enrichment (interaction score)
- binding signal (PUM1 PUF domain R5-KCL): 3.63 log2 enrichment (interaction score)
- binding signal (PUM1 PUF domain R5-SPR): 5.38 log2 enrichment (interaction score)
- binding signal (PUM1 PUF domain R5-KAM): 3.82 log2 enrichment (interaction score)

Sequence: GGCUAGAACUAGUGGAUCCCCCGGCGCCCGGCGGCUCGAGCCCGGGUAAGUGUAAGUAGUCUGCAUGCCGCCGGGCGCCAUGCCUGCAGGUCGACUCUAGAAAACAUG
- binding signal (PUM1 PUF domain R3-FYG): 7.3 log2 enrichment (interaction score)
- binding signal (PUM1 PUF domain R3-FCM): 4.3 log2 enrichment (interaction score)
- binding signal (PUM1 PUF domain R3-MCV): 2.64 log2 enrichment (interaction score)

Sequence: GGCUAGAACUAGUGGAUCCCCCGGCGCCCGGCGGCUCGAGCCCGGGUAAGUGUAAAUAGUCUGCAUGCCGCCGGGCGCCAUGCCUGCAGGUCGACUCUAGAAAACAUG
- binding signal (PUM1 PUF domain R5-RAQ): 1.44 log2 enrichment (interaction score)
- binding signal (PUM1 PUF domain R4-RFP): 6.66 log2 enrichment (interaction score)
- binding signal (PUM1 PUF domain R5-KCL): 2.45 log2 enrichment (interaction score)
- binding signal (PUM1 PUF domain R3-FYG): 4.62 log2 enrichment (interaction score)
- binding signal (PUM1 PUF domain R6-FRS): 2.9 log2 enrichment (interaction score)
- binding signal (PUM1 PUF domain R5-MYR): 2.55 log2 enrichment (interaction score)
- binding signal (PUM1 PUF domain R8-PHR): 4.34 log2 enrichment (interaction score)
- binding signal (PUM1 PUF domain R3-GPY): 6.77 log2 enrichment (interaction score)

Sequence: GGCUAGAACUAGUGGAUCCCCCGGCGCCCGGCGGCUCGAGCCCGGGUAAGUGUAAAAAGUCUGCAUGCCGCCGGGCGCCAUGCCUGCAGGUCGACUCUAGAAAACAUG
- binding signal (PUM1 PUF domain R2-EWL): 6.51 log2 enrichment (interaction score)

Sequence: GGCUAGAACUAGUGGAUCCCCCGGCGCCCGGCGGCUCGAGCCCGGGUAAGUGUAAUUAGUCUGCAUGCCGCCGGGCGCCAUGCCUGCAGGUCGACUCUAGAAAACAUG
- binding signal (PUM1 PUF domain R3-FYG): 5.45 log2 enrichment (interaction score)
- binding signal (PUM1 PUF domain R3-SKL): 2.84 log2 enrichment (interaction score)
- binding signal (PUM1 PUF domain R3-VRK): 3.28 log2 enrichment (interaction score)
- binding signal (PUM1 PUF domain R3-MCV): 1.41 log2 enrichment (interaction score)

Sequence: GGCUAGAACUAGUGGAUCCCCCGGCGCCCGGCGGCUCGAGCCCGGGUAAGUGUUAAUAGUCUGCAUGCCGCCGGGCGCCAUGCCUGCAGGUCGACUCUAGAAAACAUG
- binding signal (PUM1 PUF domain R5-MKC): 2.53 log2 enrichment (interaction score)
- binding signal (PUM1 PUF domain R5-RAQ): 4.06 log2 enrichment (interaction score)
- binding signal (PUM1 PUF domain R5-GNN): 3.44 log2 enrichment (interaction score)

Sequence: GGCUAGAACUAGUGGAUCCCCCGGCGCCCGGCGGCUCGAGCCCGGGUAAGUGUAUAUAGUCUGCAUGCCGCCGGGCGCCAUGCCUGCAGGUCGACUCUAGAAAACAUG
- binding signal (PUM1 PUF domain R4-RFP): 3.26 log2 enrichment (interaction score)
- binding signal (PUM1 PUF domain R4-NPN): 3.56 log2 enrichment (interaction score)

Sequence: GGCUAGAACUAGUGGAUCCCCCGGCGCCCGGCGGCUCGAGCCCGGGUAAGCGUAAAUAGUCUGCAUGCCGCCGGGCGCCAUGCCUGCAGGUCGACUCUAGAAAACAUG
- binding signal (PUM1 PUF domain R8-PHR): 4.58 log2 enrichment (interaction score)

Sequence: GGCUAGAACUAGUGGAUCCCCCGGCGCCCGGCGGCUCGAGCCCGGGUAAGUUUAAAUAGUCUGCAUGCCGCCGGGCGCCAUGCCUGCAGGUCGACUCUAGAAAACAUG
- binding signal (PUM1 PUF domain R7-MSR): 3.5 log2 enrichment (interaction score)
- binding signal (PUM1 PUF domain R7-RIR): 3.4 log2 enrichment (interaction score)
